In PubChem BioAssay (EPA / NIEHS):
Inconclusive results are not listed. Active and inactive are the calls of the source. Rule for the calls, unless noted: active = hit-call score of the fitted dose curve at least 0.9, where 1 is the maximum; inactive = score below 0.9.

Key:
[1] = ACEA_ER_80hr: ACEA Biosciences xCELLigence Real-Time Cell Analysis on Estrogen Receptor Agonism for Proliferation (AID 2282667; active = hit-call score of the fitted dose curve at least 0.9, where 1 is the maximum); conditions: T47D proliferation, impedance (xCELLigence), 80 h
Outline: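 Estrogen-driven proliferation is captured as electrode impedance in T47D cells 80 h after compound addition. Test articles ran at 8 concentrations, 1:4 dilutions from 100 uM final, in two replicate plates.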

[2] = ATG_CRE_CIS: Attagene CIS-FACTORIAL HepG2 Assay for human cAMP Responsive Element (CRE) binding protein 3 (AID 2282926); conditions: HepG2 CRE cis-reporter, Attagene multiplexed mRNA; actives raise or lower the signal
Outline: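 Transfected HepG2 were treated for 24 hours, then RNA was extracted and reporter cDNA amplified with sequence-specific primers. Labelled fragments were separated by capillary electrophoresis, and the CRE signal was fitted bidirectionally with DMSO as baseline.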

[3] = biological target: CCAAT/enhancer-binding protein beta (Homo sapiens) (UniProt P17676); assay: ATG_C_EBP_CIS: Attagene CIS-FACTORIAL HepG2 Assay for human CCAAT/Enhancer Binding Protein (C/EBP) beta (AID 2282927); conditions: HepG2 Attagene cis-factorial transcription factor reporter; actives raise or lower the signal
Sequence of CCAAT/enhancer-binding protein beta (Homo sapiens) (P17676 whole entry, looked up): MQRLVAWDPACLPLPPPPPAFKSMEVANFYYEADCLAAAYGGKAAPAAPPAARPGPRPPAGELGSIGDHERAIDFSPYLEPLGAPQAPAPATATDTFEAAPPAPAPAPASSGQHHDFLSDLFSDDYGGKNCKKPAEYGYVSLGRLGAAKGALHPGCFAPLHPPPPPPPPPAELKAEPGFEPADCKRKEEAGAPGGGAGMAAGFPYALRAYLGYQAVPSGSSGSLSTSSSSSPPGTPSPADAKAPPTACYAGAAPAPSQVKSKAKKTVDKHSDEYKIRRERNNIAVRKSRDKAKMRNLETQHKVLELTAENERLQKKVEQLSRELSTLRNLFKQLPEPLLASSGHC
Outline: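 RT-PCR/capillary electrophoresis fluorescence of reporter mRNA, 24 h post-dose, in HepG2 cells carrying transfected cis-promoter reporter units. Bidirectional curve fitting against DMSO baseline captures gain or loss of signal.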

[4] = ATG_CMV_CIS: Attagene CIS-FACTORIAL HepG2 Assay for human CMV (Internal Marker) (AID 2282928); conditions: HepG2 CMV promoter reporter, transcription factor profiling; actives raise or lower the signal;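 note: endpoint acts as a background internal control marker rather than a target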
Outline: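 After transient transfection of HepG2 with reporter transcription units driven by cis-regulatory promoters, cells receive test chemical for 24 h. Labeled reporter amplicons, digested with HpaI, are sized and quantified by capillary electrophoresis against DMSO.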

[5] = ATG_DR4_LXR_CIS: Attagene CIS-FACTORIAL HepG2 Assay for human Liver X Receptor (LXR), DR4 submotif (AID 2282929); conditions: HepG2 Attagene DR4 cis-reporter, mRNA transcription; actives raise or lower the signal
Outline: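 HepG2 cells transiently transfected with cis-promoter-driven multiplexed reporter units (DR4 element) were dosed for 24 h. Reporter mRNA was quantified by RT-PCR, fluorescent primer extension, HpaI digestion and capillary electrophoresis; bidirectional fitting versus DMSO baseline.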

[6] = biological target: Aryl hydrocarbon receptor (Homo sapiens) (UniProt P35869); assay: ATG_Ahr_CIS: Attagene CIS-FACTORIAL HepG2 Assay for human Aryl Hydrocarbon Receptor (Ahr) (AID 2282930); conditions: HepG2 AhR cis-factorial reporter transcription; actives raise or lower the signal
Sequence of Aryl hydrocarbon receptor (Homo sapiens) (P35869 whole entry, looked up): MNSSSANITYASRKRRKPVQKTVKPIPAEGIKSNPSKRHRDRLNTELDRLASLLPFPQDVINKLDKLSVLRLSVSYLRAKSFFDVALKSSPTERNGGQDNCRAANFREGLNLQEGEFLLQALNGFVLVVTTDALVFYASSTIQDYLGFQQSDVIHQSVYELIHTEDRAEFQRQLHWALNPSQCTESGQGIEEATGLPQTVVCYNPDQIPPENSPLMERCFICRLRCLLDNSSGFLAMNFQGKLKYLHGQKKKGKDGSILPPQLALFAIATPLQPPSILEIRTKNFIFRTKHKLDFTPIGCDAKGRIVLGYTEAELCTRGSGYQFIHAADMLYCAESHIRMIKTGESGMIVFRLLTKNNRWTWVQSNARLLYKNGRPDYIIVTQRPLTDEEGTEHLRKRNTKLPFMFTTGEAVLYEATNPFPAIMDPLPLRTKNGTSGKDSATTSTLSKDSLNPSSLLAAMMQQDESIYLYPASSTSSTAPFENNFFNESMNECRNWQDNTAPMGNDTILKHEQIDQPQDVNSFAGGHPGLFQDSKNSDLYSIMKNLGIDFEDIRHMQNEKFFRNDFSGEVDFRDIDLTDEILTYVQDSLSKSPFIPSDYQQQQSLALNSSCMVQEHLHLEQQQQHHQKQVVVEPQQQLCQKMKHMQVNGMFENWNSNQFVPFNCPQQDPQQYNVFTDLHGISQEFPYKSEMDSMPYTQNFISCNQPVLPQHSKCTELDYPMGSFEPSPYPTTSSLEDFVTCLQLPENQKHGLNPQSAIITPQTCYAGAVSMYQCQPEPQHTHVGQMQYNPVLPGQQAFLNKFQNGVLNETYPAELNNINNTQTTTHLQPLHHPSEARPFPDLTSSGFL
Outline: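 HepG2 cells transiently transfected with cis-element-driven multiplexed reporter transcription units; endogenous transcription factor activity measured as reporter mRNA 24 h after dosing. RT-PCR, 6-FAM labelling, HpaI digestion, capillary electrophoresis; bidirectional fitting versus DMSO baseline.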

[7] = ATG_AP_1_CIS: Attagene CIS-FACTORIAL HepG2 Assay for human Activator Protein 1 (AP-1) (AID 2282931); conditions: HepG2 Attagene cis-factorial AP-1 reporter mRNA; actives raise or lower the signal
Outline: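 HepG2 cells transiently transfected with cis-element-driven multiplex reporter units; 24 h compound exposure. Reporter mRNA quantified by RT-PCR, FAM-labelled fragments resolved by capillary electrophoresis; bidirectional fit versus DMSO baseline.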

[8] = ATG_AP_2_CIS: Attagene CIS-FACTORIAL HepG2 Assay for human Activator Protein 2 (AP-2) (AID 2282932); conditions: HepG2 AP-2 cis-reporter, Attagene transcription factor profiling; actives raise or lower the signal
Outline: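 HepG2 cells were transiently transfected with multiple cis-promoter reporter transcription units and dosed for 24 h. Reporter mRNA was measured by RT-PCR with capillary electrophoresis fluorescence; bidirectional fits relative to DMSO baseline.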

[9] = ATG_BRE_CIS: Attagene CIS-FACTORIAL HepG2 Assay for human Bone Morphogenetic Protein (BMP) Response Element (BRE) (AID 2282933); conditions: HepG2 BMP response element reporter, Attagene transcription factor profiling; actives raise or lower the signal
Outline: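 After a 24 h chemical treatment, transiently transfected HepG2 cells were lysed for RNA; reporter transcripts were quantified by fluorescent RT-PCR and capillary electrophoresis, normalised to DMSO.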

[10] = biological target: Retinoic acid receptor alpha (Homo sapiens) (UniProt P10276); assay: ATG_DR5_RAR_CIS: Attagene CIS-FACTORIAL HepG2 Assay for human Retinoic Acid Receptor Alpha (RARE), DR5 submotif (AID 2282934); conditions: HepG2 Attagene cis-factorial RARE DR5 reporter, mRNA; actives raise or lower the signal
Sequence of Retinoic acid receptor alpha (Homo sapiens) (P10276 whole entry, looked up): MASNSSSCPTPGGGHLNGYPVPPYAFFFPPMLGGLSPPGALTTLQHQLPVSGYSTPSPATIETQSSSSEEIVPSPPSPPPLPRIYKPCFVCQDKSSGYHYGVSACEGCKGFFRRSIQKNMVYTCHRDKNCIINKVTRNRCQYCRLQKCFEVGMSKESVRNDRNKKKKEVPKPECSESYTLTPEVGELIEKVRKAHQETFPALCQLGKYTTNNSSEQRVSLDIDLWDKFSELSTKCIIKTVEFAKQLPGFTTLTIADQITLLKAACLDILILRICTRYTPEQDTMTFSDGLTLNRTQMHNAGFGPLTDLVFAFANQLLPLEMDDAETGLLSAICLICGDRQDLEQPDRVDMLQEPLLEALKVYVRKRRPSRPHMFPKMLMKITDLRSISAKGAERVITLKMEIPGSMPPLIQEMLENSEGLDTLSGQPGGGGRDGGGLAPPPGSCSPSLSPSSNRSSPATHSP
Outline: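 HepG2 cells transiently transfected with multiplexed reporter units under cis (DR5 RARE) promoters, so endogenous transcription factor activity is measured. After 24 h compound exposure, reporter mRNA is quantified by RT-PCR with fluorescent labelling and capillary electrophoresis; bidirectional fitting versus DMSO.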

[11] = biological target: Transcription factor E2F1 (Homo sapiens) (UniProt Q01094); assay: ATG_E2F_CIS: Attagene CIS-FACTORIAL HepG2 Assay for human E2F Transcription Factor 1 (AID 2282935); conditions: HepG2 Attagene cis-reporter, E2F reporter RNA transcripts; actives raise or lower the signal
Sequence of Transcription factor E2F1 (Homo sapiens) (Q01094 whole entry, looked up): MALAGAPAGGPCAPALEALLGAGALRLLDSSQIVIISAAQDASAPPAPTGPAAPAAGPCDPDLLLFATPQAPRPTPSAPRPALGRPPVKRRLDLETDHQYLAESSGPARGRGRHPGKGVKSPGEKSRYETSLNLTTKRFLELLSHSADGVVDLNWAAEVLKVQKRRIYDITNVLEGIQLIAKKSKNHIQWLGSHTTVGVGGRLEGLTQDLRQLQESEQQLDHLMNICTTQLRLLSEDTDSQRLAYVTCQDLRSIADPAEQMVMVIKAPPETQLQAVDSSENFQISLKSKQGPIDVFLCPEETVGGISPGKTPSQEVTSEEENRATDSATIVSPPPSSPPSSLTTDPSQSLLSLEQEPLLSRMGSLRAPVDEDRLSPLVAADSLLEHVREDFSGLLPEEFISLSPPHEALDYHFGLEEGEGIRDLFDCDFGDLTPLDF
Outline: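 HepG2 cells transiently transfected with multiplexed cis-element reporter units, dosed for 24 h. Reporter mRNA measured by RT-PCR, 6-FAM primer-extension labeling, HpaI digestion and capillary electrophoresis; bidirectional fit versus DMSO baseline.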

[12] = ATG_E_Box_CIS: Attagene CIS-FACTORIAL HepG2 Assay for human Enhancer Box (E-box) (AID 2282936); conditions: HepG2 E-box cis-reporter transcription, actives raise or lower the signal
Outline: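 HepG2 cells transiently transfected with multiplexed cis-element reporter units sensing endogenous transcription factor activity; 24 h compound exposure. Reporter mRNA measured by RT-PCR, 6-FAM primer extension, HpaI digestion and capillary electrophoresis; bidirectional fit versus DMSO.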

[13] = ATG_M_61_CIS: Attagene CIS-FACTORIAL HepG2 Assay for M61 Transcription Factor (Internal Marker) (AID 2282937); conditions: HepG2 Attagene CIS-FACTORIAL M61 internal marker reporter; actives raise or lower the signal
Outline: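 HepG2 cells transiently transfected with cis-element-driven multiple reporter transcription units, dosed for 24 h. Reporter mRNA measured by RT-PCR, 6-FAM primer-extension labelling, HpaI digestion and capillary electrophoresis; bidirectional fit versus DMSO baseline.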

[14] = ATG_EGR_CIS: Attagene CIS-FACTORIAL HepG2 Assay for human Early Growth Response 1 (EGR1) (AID 2282938); conditions: HepG2 Attagene CIS-FACTORIAL EGR reporter mRNA; actives raise or lower the signal
Outline: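 HepG2 cells transiently transfected with cis-promoter-driven multiplexed reporter transcription units; reporter mRNA measured 24 h after compound dosing by RT-PCR, 6-FAM primer extension, HpaI digestion and capillary electrophoresis. Bidirectional fit versus DMSO baseline.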

[15] = ATG_M_19_CIS: Attagene CIS-FACTORIAL HepG2 Assay for M19 Transcription Factor (Internal Marker) (AID 2282939); conditions: HepG2 Attagene CIS-FACTORIAL M19 internal marker reporter; actives raise or lower the signal
Outline: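 In this multiplexed cell assay, transiently transfected HepG2 reporter units report endogenous transcription-factor activity; after 24 hours of treatment, labelled reporter cDNA fragments are quantified by capillary electrophoresis and fitted bidirectionally against DMSO.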

[16] = ATG_ERE_CIS: Attagene CIS-FACTORIAL HepG2 Assay for Estrogen Response Element (ERE) (AID 2282940); conditions: HepG2 ERE cis-reporter, Attagene RNA transcript; actives raise or lower the signal
Outline: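 Measuring endogenous transcription factor output, the assay doses transfected HepG2 cells for 24 hours and quantifies reporter transcripts by fluorescent RT-PCR and capillary electrophoresis, with DMSO as baseline.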

[17] = ATG_Ets_CIS: Attagene CIS-FACTORIAL HepG2 Assay for human Erythroblast Transformation Specific (ETS) (AID 2282941); conditions: HepG2 ETS cis-reporter transcription, actives raise or lower the signal
Outline: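 Human HepG2 hepatoma cells were transiently transfected with promoter-driven reporter constructs and treated for 24 hours. Reporter transcripts were quantified by RT-PCR with fluorescent primer extension; bidirectional curve fitting used DMSO as reference.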

[18] = biological target: Hepatocyte nuclear factor 3-beta (Homo sapiens) (UniProt Q9Y261); assay: ATG_FoxA2_CIS: Attagene CIS-FACTORIAL HepG2 Assay for human Forkhead box A2 (FOXA2) (AID 2282942); conditions: HepG2 cis-reporter transcription factor activity, 24 h; actives raise or lower the signal
Sequence of Hepatocyte nuclear factor 3-beta (Homo sapiens) (Q9Y261 whole entry, looked up): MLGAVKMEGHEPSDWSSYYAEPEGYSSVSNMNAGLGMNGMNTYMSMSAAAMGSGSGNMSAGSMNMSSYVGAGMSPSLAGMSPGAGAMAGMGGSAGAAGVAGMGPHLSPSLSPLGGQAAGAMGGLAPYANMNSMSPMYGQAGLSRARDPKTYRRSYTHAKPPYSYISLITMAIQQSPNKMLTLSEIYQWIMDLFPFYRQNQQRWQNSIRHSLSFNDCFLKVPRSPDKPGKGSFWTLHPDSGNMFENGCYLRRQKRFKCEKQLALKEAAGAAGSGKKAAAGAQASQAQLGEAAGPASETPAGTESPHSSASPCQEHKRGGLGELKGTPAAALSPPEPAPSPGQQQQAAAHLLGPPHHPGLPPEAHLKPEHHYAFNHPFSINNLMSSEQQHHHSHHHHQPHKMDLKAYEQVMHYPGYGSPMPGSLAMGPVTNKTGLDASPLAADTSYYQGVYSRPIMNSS
Outline: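 HepG2 cells transiently transfected with multiple cis-regulated reporter transcription units, dosed for 24 h. Reporter mRNA measured by RT-PCR, 6-FAM labelling, HpaI digestion and capillary electrophoresis; bidirectional fitting against DMSO baseline.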

[19] = ATG_FoxO_CIS: Attagene CIS-FACTORIAL HepG2 Assay for human Forkhead box O (FoxO) (AID 2282943); conditions: HepG2 Attagene cis-reporter, FoxO element, mRNA; actives raise or lower the signal
Outline: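 HepG2 cells transiently transfected with cis-promoter-driven multiple reporter transcription units; 24 h after chemical dosing, reporter mRNA quantified by RT-PCR, fluorescent primer extension, HpaI digestion and capillary electrophoresis. Bidirectional fitting versus DMSO baseline.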

[20] = ATG_GATA_CIS: Attagene CIS-FACTORIAL HepG2 Assay for human GATA Binding Protein (AID 2282944); conditions: HepG2 GATA cis-element reporter, Attagene multiplex mRNA; actives raise or lower the signal
Outline: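 Measures endogenous transcription factor-driven reporter mRNA in HepG2 cells transiently carrying cis-regulated constructs. 24 h dosing; RNA via oligo(dT) reverse transcription, PCR, HpaI digestion, capillary electrophoresis; fitted relative to DMSO.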

Measured: AC50

c1ccc(C[P+](c2ccccc2)(c2ccccc2)c2ccccc2)cc1
active: [1] 132 nM | [5] 100 µM | [9] 10.7 µM
inactive: all other assays above

Brc1nc2ccccc2s1
active: [1] 40.8 nM | [5] 100 µM | [6] 2.56 µM | [7] 65.1 µM | [12] 100 µM
not listed: [18]
inactive: all other assays above

CCOC(OCC)OCC
active: [6] 31.6 µM
inactive: all other assays above

CC1=CCC2C(=O)OC(=O)C2C1 (configuration not stated)
active: [6] 65 µM
not listed: [14] | [18]
inactive: all other assays above

OCC1CCCO1 (configuration not stated)
inactive: all assays above

CN1CN(C)CN(C)C1
active: [5] 135 µM
inactive: all other assays above

CC(=O)CCC(C)C
inactive: all assays above
